For assay [1], the target named is Arylsulfatase A (Homo sapiens) (UniProt P15289). Kind of assay: qHTS screen for enhancers of Arylsulfatase A (ASA1): LOPAC Validation Assay (AID 720538). In a few lines: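 Enhancer assay in patient-derived MLD fibroblasts carrying ASA-I179S: 48 h compound exposure at 37 C, then 14 h room-temperature pNCS turnover (0.5 mM final) in lysis buffer. Read by fluorescence at 525/598 nm after NaOH stop.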

A short description of assay [2]: qHTS for compounds that reverse cellular toxicity of Amyloid beta (A-beta) peptide in yeast: LOPAC Validation Assay (AID 720559). In a few lines:
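Rescue of A-beta toxicity was scored as yeast growth by 600 nm absorbance after 48 hr at 30 C with compound. Normalization used DMSO (negative) and equimolar ferric chloride plus clioquinol (positive).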
On the technique in general: In qHTS, concentration-response curves come from the screen itself.

The nature of assay [3]: qHTS for Activators of Parkin Expression: LOPAC Validation Assay (NLuc Reporter) (AID 720572). In short, it runs like this:
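Parkin promoter-driven FLuc/NLuc neuronal reporter cells; 24 h plating, 7-pt dose response, 24 h at 37 C/5% CO2; FLuc then NanoLuc reagent, 10 min each, luminescence; DMSO/positive control normalized.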

A short description of assay [4]: qHTS for Activators of Parkin Expression: LOPAC Validation Assay (FLuc Reporter) (AID 720573). In short, it runs like this:
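FLuc signal from Parkin-promoter coincidence reporter neuronal cells, normalized to DMSO and positive control (100%). Cells (1,500/well) pre-incubated 24 h, then exposed to LOPAC compounds in 7-point dose response for 24 h at 37 C, 5% CO2.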

Assay [5] addresses T1, Hexokinase-4 (Homo sapiens) + Glucokinase regulatory protein (Homo sapiens) (UniProt P35557+Q14397). Kind of assay: qHTS assay for inhibitors of recombinant human GCK-GKRP interaction: Diaphorase-coupled assay (AID 743205). In short, it runs like this: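 A kinetic fluorescence read (Ex 525/Em 590 nm, every minute for 30 minutes) tracked resorufin from a G6PDH-diaphorase coupled GCK reaction. It contained 10 nM GST-GCK, 10 nM FLAG-GKRP, 5 mM glucose, 0.4 mM ATP in Hepes pH 7.6. Normalized to with/without-enzyme DMSO controls.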

In assay [6] the target is T1, Hexokinase-4 (Homo sapiens) + Glucokinase regulatory protein (Homo sapiens). Kind of assay: qHTS assay for inhibitors of recombinant human GCK-GKRP interaction: ADP-Glo assay (AID 743206). In a few lines: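 GST-GCK and FLAG-GKRP (15 nM each in the dispensed mix, with 2 uM S6P) react with 0.4 mM ATP and 5 mM glucose (final) in Hepes pH 7.6 for 60 min at room temperature. ADP is measured by ADP-Glo luminescence.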

For assay [7] the target is unchanged. The assay is described as follows: qHTS assay for inhibitors of recombinant human GCK-GKRP interaction: HTRF assay (AID 743207). Further: potency means the concentration at half of the fitted maximal effect. In short, it runs like this:
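After 60 min equilibration at room temperature with anti-FLAG XL665 and anti-GST antibodies, FRET ratio (665/615 nm, excitation 320 nm) was read. Proteins: GST-GCK and FLAG-GKRP, each 5 nM, plus 2 uM S6P, pH 7.1 buffer; GCK-free wells define minimum signal.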

Results filed as inconclusive are left out. Activity calls are given as the source filed them. The call rests on the fitted dose curve; in most records, active means well fitted curve in the direction sought with a large enough effect; inconclusive means small, poorly fitted or top-dose-only effect, or another doubt; inactive means no such curve, though single readings can be large; an effect the other way counts as inactive or inconclusive.

The results in this text go back to PubChem BioAssay (NCATS).

T1 sequence (P35557 whole entry, looked up): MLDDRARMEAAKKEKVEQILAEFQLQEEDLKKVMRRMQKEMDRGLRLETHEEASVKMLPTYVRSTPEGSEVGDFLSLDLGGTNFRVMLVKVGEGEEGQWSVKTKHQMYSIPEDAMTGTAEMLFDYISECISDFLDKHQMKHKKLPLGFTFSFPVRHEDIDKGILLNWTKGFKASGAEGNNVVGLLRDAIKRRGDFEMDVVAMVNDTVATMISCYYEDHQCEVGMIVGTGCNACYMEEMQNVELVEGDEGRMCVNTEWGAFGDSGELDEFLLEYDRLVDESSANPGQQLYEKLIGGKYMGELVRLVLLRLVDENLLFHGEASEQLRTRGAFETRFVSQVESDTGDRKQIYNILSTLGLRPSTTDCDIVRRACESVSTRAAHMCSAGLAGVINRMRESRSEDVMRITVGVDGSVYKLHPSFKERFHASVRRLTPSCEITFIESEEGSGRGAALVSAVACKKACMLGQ
T1 sequence (Q14397 whole entry, looked up): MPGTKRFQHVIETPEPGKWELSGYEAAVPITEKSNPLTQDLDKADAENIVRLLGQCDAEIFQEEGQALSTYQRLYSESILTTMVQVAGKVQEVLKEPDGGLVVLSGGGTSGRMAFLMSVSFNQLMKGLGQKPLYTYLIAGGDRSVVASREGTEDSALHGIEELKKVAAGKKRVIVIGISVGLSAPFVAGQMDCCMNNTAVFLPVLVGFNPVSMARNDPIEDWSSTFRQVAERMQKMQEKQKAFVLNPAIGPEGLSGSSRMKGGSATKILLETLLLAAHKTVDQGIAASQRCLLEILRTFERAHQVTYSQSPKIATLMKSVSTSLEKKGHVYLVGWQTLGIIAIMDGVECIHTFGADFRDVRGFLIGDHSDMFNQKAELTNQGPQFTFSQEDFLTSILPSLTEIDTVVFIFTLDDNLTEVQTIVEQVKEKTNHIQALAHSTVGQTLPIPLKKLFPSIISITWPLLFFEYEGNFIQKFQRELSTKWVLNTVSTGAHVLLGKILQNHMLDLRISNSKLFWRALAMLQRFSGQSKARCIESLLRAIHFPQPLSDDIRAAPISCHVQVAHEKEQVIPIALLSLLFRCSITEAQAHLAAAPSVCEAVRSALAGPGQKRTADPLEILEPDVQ
Arylsulfatase A (Homo sapiens), sequence (P15289 whole entry, looked up): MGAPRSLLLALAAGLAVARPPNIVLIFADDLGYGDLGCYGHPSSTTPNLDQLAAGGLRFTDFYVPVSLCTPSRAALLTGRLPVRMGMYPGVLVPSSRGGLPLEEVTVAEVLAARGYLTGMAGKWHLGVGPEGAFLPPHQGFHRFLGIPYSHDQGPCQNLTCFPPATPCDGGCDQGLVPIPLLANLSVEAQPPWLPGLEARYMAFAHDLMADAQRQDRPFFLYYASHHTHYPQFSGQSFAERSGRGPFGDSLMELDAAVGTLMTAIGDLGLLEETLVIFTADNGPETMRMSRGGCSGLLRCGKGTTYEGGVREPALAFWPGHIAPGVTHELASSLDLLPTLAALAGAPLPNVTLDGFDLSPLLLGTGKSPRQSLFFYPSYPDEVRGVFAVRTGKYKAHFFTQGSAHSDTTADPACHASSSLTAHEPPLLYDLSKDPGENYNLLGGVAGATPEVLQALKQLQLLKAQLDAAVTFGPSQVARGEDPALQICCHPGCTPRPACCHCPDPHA

Regarding `COc1ccc(CCN(C)CCCC(C#N)(c2cc(OC)c(OC)c(OC)c2)C(C)C)cc1OC` (stereo not drawn), the Potency result in assay [1], in assay [3] and in assay [7] was “inactive” in each case. The compound was classed as inactive in assay [2], in assay [4], in assay [5] and in assay [6].
Take `CCCCCN(CCCCC)C(=O)C(CCC(=O)O)NC(=O)c1ccc(Cl)c(Cl)c1` (stereo not drawn): the Potency result in assay [1], in assay [3] and in assay [7] was “inactive” each time. Besides, the result in assay [2], in assay [4], in assay [5] and in assay [6] was inactive.
Regarding `NC(=O)c1cn(Cc2c(F)cccc2F)nn1`, the Potency entry in assay [1], in assay [3] and in assay [7] was “inactive” each time. Moreover, the compound was classed as inactive in assay [2], in assay [5] and in assay [6].
Turning to `CNCCC(Oc1ccccc1OC)c1ccccc1` (stereo not drawn), the Potency entry in assay [1], in assay [3] and in assay [7] was “inactive” each time. The result in assay [2], in assay [5] and in assay [6] was inactive.
In the case of `CN(C)CCN(Cc1cccs1)c1ccccn1`, the Potency entry in assay [1], in assay [3] and in assay [7] was “inactive” in each case. Moreover, the result in assay [2], in assay [4], in assay [5] and in assay [6] was inactive.
On to `O=C(O)CN(CCN(CC(=O)O)CC(=O)O)CCN(CC(=O)O)CC(=O)O`, for which the Potency entry in assay [3] and in assay [7] was “inactive” throughout. Also, the call in assay [4], in assay [5] and in assay [6] was inactive.
Regarding `C[C@@H](O)[C@H]1C(=O)N2C(C(=O)O)=C(SCCN=CN)C[C@H]12`, the outcome in assay [2], in assay [4], in assay [5] and in assay [6] was inactive. For the same compound, the Potency result in assay [3] and in assay [7] was “inactive” each time.
With `OCCN1CCN(CC/C=C2/c3ccccc3Sc3ccc(C(F)(F)F)cc32)CC1`, the compound was classed as inactive in assay [2], in assay [4], in assay [5] and in assay [6]. The Potency result in assay [3] and in assay [7] was “inactive” in each case.
As to `CCc1c(C)[nH]c2c1C(=O)C(CN1CCOCC1)CC2` (stereo not drawn), the outcome in assay [2], in assay [4], in assay [5] and in assay [6] was inactive. Moreover, the Potency entry in assay [3] and in assay [7] was “inactive” each time.
With `CC(=O)OCC1=C(C(=O)O)N2C(=O)[C@@H](NC(=O)Cc3cccs3)[C@H]2SC1`, the compound was classed as inactive in assay [2], in assay [4], in assay [5] and in assay [6]. For the same compound, the Potency entry in assay [3] and in assay [7] was “inactive” in each case.
Consider `C=CCc1ccccc1OCC(O)CNC(C)C` (stereo not drawn), for which the Potency result in assay [3] and in assay [7] was “inactive” each time. Also, the compound was called inactive in assay [4], in assay [5] and in assay [6].
On to `COc1cc2c(cc1OC)-c1cc(=Nc3c(C)cc(C)cc3C)n(C)c(=O)n1CC2`, for which the result in assay [2], in assay [4], in assay [5] and in assay [6] was inactive. Further, the Potency result in assay [3] and in assay [7] was “inactive” each time.
On to `COCC(=O)O[C@]1(CCN(C)CCCc2nc3ccccc3[nH]2)CCc2cc(F)ccc2[C@@H]1C(C)C`, for which the compound was called inactive in assay [2], in assay [4], in assay [5] and in assay [6]. The Potency entry in assay [3] and in assay [7] was “inactive” each time.
As for `CN(C)[C@@H]1C(=O)C(C(N)=O)=C(O)[C@@]2(O)C(=O)C3=C(O)c4c(O)ccc(Cl)c4[C@@H](O)[C@H]3C[C@@H]12`, the compound was classed as inactive in assay [2], in assay [4], in assay [5] and in assay [6]. Also, in assay [3], the Potency result was “inactive”. In addition, in assay [7], the Potency is 12.6 µM (active).
With `CN(C)CC[C@@H](c1ccc(Br)cc1)c1ccccn1`, the result in assay [5] and in assay [6] was inactive. In addition, in assay [7], the Potency entry is “inactive”.
As to `C[C@]12CCC(=O)C=C1CC[C@@H]1[C@@H]2CC[C@@]2(C)[C@H]1CC[C@]2(O)C(=O)CO`, the compound was called inactive in assay [2], in assay [4], in assay [5] and in assay [6]. The Potency entry in assay [3] and in assay [7] was “inactive” throughout.
Consider `O=C1NCN(c2ccccc2)C12CCN(CCCC(c1ccc(F)cc1)c1ccc(F)cc1)CC2`, for which the call in assay [2], in assay [5] and in assay [6] was inactive. Further, the Potency result in assay [3] and in assay [7] was “inactive” each time.
Regarding `C[N+](C)(C)CCCCCCCCCC[N+](C)(C)C`, the result in assay [5] and in assay [6] was inactive. The Potency entry in assay [7] is “inactive”.
Turning to `O=C(O)CN(CCOCCOCCN(CC(=O)O)CC(=O)O)CC(=O)O`, the compound was classed as inactive in assay [2], in assay [5] and in assay [6]. Moreover, the Potency entry in assay [3] and in assay [7] was “inactive” each time.
Regarding `c1cc(CN2CCCCC2)cc(OCCCNc2nc3ccccc3s2)c1`, the result in assay [2], in assay [5] and in assay [6] was inactive. Also, the Potency entry in assay [3] and in assay [7] was “inactive” each time.
Turning to `C[C@H](CS)C(=O)N1CCC[C@H]1C(=O)O`, the outcome in assay [2], in assay [4], in assay [5] and in assay [6] was inactive. In addition, the Potency entry in assay [3] and in assay [7] was “inactive” in each case.
With `NC1=NCC2c3ccccc3Cc3ccccc3N12` (stereo not drawn), the outcome in assay [2], in assay [4], in assay [5] and in assay [6] was inactive. For the same compound, the Potency result in assay [3] and in assay [7] was “inactive” in each case.
Take `CN(C)C(=O)Oc1cccc([N+](C)(C)C)c1`: the call in assay [2], in assay [4], in assay [5] and in assay [6] was inactive. In addition, the Potency entry in assay [3] and in assay [7] was “inactive” throughout.
With `Brc1c(NC2=NCCN2)ccc2nccnc12`, the compound was called inactive in assay [2], in assay [4], in assay [5] and in assay [6]. Further, the Potency entry in assay [3] and in assay [7] was “inactive” in each case.
For the compound `CCN(CC)CCNC(=O)c1ccc(NC(C)=O)cc1`, the Potency entry in assay [3] and in assay [7] was “inactive” each time. Also, the outcome in assay [4], in assay [5] and in assay [6] was inactive.
`CCOC(=O)c1cnc2c(cnn2CC)c1NN=C(C)C`: the result in assay [2], in assay [5] and in assay [6] was inactive. For the same compound, the Potency entry in assay [3] and in assay [7] was “inactive” each time.
On to `C#CCN(C)CCCOc1ccc(Cl)cc1Cl`, for which the compound was called inactive in assay [2], in assay [5] and in assay [6]. For the same compound, the Potency entry in assay [3] and in assay [7] was “inactive” throughout.
Consider `CC(C)COCC(CN(Cc1ccccc1)c1ccccc1)N1CCCC1` (stereo not drawn), for which the Potency result in assay [3] and in assay [7] was “inactive” throughout. Besides, the outcome in assay [4], in assay [5] and in assay [6] was inactive.
Turning to `CCCNC(C)C(=O)Nc1ccccc1C` (stereo not drawn), the call in assay [2], in assay [4], in assay [5] and in assay [6] was inactive. Moreover, the Potency entry in assay [3] and in assay [7] was “inactive” throughout.
For the compound `C[C@]12CC[C@@H]3c4ccc(O)cc4C[C@@H](CCCCCCCCCS(=O)CCCC(F)(F)C(F)(F)F)[C@H]3[C@@H]1CC[C@@H]2O` (stereo partly drawn), the compound was called inactive in assay [2], in assay [4], in assay [5] and in assay [6]. Also, the Potency entry in assay [3] and in assay [7] was “inactive” in each case.
